# mHTT CaM bind = mutant huntingtin-calmodulin interaction inhibitors – biochemical, AlphaScreen, primary screen | P42858 | AlphaScreen His-mHTT/GST-CaM binding, luminescence | inhibition, % at 15 µM | hit rate 3.6% among 190,000 | AID 1671202, 2021;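 note: 0% = both proteins with DMSO and 100% = one protein alone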
# Target sequence (P42858 whole entry, looked up, stated change not applied): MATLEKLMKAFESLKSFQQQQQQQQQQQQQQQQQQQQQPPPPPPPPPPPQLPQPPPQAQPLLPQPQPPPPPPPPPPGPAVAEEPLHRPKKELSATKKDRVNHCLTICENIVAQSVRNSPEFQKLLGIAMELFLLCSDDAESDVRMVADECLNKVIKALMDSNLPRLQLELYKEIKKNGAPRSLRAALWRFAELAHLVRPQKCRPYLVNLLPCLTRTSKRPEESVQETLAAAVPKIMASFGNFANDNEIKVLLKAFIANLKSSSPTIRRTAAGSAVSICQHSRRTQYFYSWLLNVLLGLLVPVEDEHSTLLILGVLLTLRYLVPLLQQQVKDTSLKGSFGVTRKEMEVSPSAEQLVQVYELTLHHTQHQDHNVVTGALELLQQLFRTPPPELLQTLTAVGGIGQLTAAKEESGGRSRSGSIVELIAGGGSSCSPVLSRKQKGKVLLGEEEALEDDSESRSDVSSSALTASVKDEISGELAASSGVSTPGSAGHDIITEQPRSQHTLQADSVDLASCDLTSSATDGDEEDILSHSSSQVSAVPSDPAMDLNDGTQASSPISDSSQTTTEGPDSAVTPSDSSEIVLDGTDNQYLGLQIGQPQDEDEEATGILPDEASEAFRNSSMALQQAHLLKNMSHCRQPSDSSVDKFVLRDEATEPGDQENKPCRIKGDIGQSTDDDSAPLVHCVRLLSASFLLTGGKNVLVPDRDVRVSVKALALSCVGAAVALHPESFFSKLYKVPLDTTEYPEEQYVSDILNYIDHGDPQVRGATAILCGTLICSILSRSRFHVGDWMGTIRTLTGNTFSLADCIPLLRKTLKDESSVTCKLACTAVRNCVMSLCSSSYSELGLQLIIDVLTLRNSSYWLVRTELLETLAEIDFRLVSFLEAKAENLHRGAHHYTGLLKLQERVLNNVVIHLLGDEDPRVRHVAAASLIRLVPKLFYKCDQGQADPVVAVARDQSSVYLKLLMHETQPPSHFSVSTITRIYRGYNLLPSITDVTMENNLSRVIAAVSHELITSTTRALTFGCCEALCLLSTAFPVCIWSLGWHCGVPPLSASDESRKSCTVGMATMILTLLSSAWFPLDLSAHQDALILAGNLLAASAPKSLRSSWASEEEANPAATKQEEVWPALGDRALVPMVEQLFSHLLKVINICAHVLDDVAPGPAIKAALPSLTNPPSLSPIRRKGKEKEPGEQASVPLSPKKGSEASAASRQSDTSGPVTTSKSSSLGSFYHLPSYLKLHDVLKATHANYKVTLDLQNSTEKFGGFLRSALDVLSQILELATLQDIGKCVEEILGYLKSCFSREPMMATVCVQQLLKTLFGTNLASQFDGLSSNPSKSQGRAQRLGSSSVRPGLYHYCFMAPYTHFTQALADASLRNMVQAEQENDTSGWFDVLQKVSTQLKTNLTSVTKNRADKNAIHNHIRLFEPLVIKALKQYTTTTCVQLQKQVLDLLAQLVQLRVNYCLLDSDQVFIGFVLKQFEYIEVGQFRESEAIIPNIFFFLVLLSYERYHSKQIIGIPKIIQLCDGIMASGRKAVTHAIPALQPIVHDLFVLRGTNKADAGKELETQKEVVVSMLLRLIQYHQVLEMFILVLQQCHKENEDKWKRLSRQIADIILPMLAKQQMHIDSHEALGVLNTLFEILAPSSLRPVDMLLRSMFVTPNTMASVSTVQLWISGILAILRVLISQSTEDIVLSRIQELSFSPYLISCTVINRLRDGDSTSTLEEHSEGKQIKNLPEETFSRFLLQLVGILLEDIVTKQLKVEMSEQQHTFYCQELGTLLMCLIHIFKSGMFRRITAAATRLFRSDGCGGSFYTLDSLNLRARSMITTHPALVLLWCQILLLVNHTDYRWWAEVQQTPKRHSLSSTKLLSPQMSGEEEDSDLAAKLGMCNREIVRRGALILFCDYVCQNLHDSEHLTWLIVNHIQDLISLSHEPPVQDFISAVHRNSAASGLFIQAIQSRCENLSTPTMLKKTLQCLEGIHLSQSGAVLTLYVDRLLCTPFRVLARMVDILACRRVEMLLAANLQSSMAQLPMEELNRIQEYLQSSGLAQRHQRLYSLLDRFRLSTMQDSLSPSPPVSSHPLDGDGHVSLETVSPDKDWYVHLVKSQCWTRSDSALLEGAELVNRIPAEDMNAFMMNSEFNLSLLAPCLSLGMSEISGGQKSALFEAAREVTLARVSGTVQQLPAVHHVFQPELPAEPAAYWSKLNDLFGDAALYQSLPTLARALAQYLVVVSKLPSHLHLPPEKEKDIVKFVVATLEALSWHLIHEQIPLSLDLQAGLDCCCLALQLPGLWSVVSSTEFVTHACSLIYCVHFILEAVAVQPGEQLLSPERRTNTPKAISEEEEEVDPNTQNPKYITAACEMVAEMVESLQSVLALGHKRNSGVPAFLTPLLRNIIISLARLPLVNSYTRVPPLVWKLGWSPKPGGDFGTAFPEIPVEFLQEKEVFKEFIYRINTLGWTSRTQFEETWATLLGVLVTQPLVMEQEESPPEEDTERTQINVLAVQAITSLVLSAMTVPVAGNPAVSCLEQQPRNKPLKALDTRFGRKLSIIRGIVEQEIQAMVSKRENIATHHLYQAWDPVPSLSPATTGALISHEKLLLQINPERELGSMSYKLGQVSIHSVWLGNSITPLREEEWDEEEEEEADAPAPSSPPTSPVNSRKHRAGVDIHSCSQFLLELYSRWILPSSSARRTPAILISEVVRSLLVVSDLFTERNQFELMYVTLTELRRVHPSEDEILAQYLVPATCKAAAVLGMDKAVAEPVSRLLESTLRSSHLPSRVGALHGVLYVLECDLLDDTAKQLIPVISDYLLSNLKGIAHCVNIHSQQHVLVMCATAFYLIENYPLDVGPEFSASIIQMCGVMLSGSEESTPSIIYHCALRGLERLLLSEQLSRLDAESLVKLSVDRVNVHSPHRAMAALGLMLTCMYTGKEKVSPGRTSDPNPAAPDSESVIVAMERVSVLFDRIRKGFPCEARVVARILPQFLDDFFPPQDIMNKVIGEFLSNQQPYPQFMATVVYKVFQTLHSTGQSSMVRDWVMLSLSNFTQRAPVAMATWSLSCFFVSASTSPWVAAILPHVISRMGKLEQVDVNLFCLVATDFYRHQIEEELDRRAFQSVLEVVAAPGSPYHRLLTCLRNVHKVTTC
# Pf apPOL block = Pf-apPOL inhibitors, biochemical, fluorescence | Recombinant Pf-apPOL, molecular beacon fluorescence, 1.5 h | inhibition, % at 10 µM | hit rate 0.25% among 210,000 | AID 1794808, 2022
# Active calls of the source: *; . = no result given. An excerpt weighted towards active compounds, which were near 3.6% of everything screened. Cut-off read from the data, not from the text of the source: active = inhibition above about 50%; inactive = the rest.
SMILES,mHTT CaM bind,Pf apPOL block
COc1ccc(Cl)cc1N1CCN(C(=O)c2cccc(Cl)c2)C(C)C1=O (centres undefined),-1,-4
Cc1cc(O)c2c(c1)C(=O)c1cc(O)cc(O)c1C2=O,.,-68
NCCc1c(-c2cccs2)[nH]c2ccccc12,88*,-6
Cn1cc(-c2nc(C(=O)NCc3cccc(F)c3)cs2)c2cccnc21,91*,2
COc1ccccc1NCC(O)CC1C(C)=C(C)c2ccccc21 (centres undefined),63*,1
COc1cc(/C=C2/SC(=Nc3ccccc3Cl)NC2=O)cc(OC)c1,5,4
COc1ccc(-n2nc3c(c2NC(=O)c2ccc(Br)cc2)CSC3)cc1,30,5
O=c1oc(/C=C/c2ccc([N+](=O)[O-])cc2)nc2ccc(Cl)cc12,-1,4
CC1CCN(CC(O)COC2CCCC2)CC1 (centres undefined),-1,-2
Cc1ccc(C2Nc3ccc4ncccc4c3C3=C2C(=O)CCC3)cc1 (centres undefined),1,-7
Cc1nc2cc(NC(=O)Cc3csc(NC(=O)C4CCCC4)n3)ccc2s1,-18,-10
CC(=O)c1ccc(NS(=O)(=O)c2cc([N+](=O)[O-])c(C)cc2C)cc1,0,0
O=C(NCCc1csc(C2CCN(C(=O)c3c(F)cccc3F)CC2)n1)C1CC1,13,3
COc1ccc(C2CC(c3ccccc3)=NN2C(=O)CN2CCOCC2)cc1 (centres undefined),27,-6
CN=C1S/C(=C\c2ccc(-c3cc(Cl)ccc3[N+](=O)[O-])o2)C(=O)N1C,42,-8
O=C(CSc1cc(N2CCN(c3ccccc3F)CC2)ncn1)c1ccccc1,-2,-5
Cc1nc(NC(=O)C2CCCN(c3ccc(-n4cccn4)nn3)C2)sc1C (centres undefined),94*,-8
CC12CC(NC(=O)N1c1ccc(F)cc1)c1cc(Br)ccc1O2 (centres undefined),3,17
O=C(c1ccc(F)cc1)N1CCC(CCNS(=O)(=O)c2cccc3nsnc23)CC1,42,-1
O=C1CC(N2CCCCC2)C(=O)N1c1cccc(Cl)c1 (centres undefined),0,-8
Cc1cccc(-c2cc3n(n2)CCCN(C(=O)c2cccc(C#N)c2)C3)c1,27,-4
CCn1cc2c3c(cccc31)CN(C(=O)Nc1ccc(OC)cc1OC)CC2,27,-3
c1coc(C2Oc3ccccc3C3CC(c4cccs4)=NN32)c1 (centres undefined),92*,-9
CCOC(=O)C1CCCCN1S(=O)(=O)c1ccc2[nH]c3c(c2c1)CCCC3 (centres undefined),62*,4
COc1ccc(OC)c(C2N(c3ccc(Cl)cc3)C(=O)C3CCCN32)c1 (centres undefined),73*,-1
SMILES,mHTT CaM bind,Pf apPOL block
Cc1ccc(C)c(Nc2nc(C)nc3c2CCC3)c1,-6,-8
CN(C)N1C(=O)c2ccccc2C1=O,-15,-6
Cc1cc(C=O)c(C)n1-c1ccc(F)c(Cl)c1,13,-7
CNC(=O)N1CCCC(c2cccc(C(=O)NCc3ccc(F)cc3)c2)C1 (centres undefined),-2,1
CC1=NS(=O)(=O)N(C)C=C1C(=O)OCc1ccc(C)cc1,-20,-17
CCc1ccc(S(=O)(=O)Nc2ccc(Cl)cn2)cc1,-1,10
CC(C)(C)c1cc(C(C)(C)C)n(C(=O)c2ccc(Cl)cc2)n1,.,-3
CCC(C)NC(=O)c1cnn2c(C)c(Cc3c(C)cc(C)cc3C)c(C)nc12 (centres undefined),27,31
O=C1CCCC2=C1C(c1ccc(Cl)cc1)C1C(=O)c3ccccc3C1=N2 (centres undefined),66*,11
CCn1ncc(Br)c1C(=O)Nc1cccc(C(=O)O)c1,0,-3
CCC(CC)N1CCN(C(=O)c2ccc3[nH]c4c(c3c2)CN(C(C)=O)CC4)CC1,38,-5
Brc1ccc(Nc2nc(NCc3ccco3)c3ccccc3n2)cc1,100*,1
O=C(Cc1ccc(Cl)cc1)NCCOc1ccc(-c2cccs2)nn1,-6,-1
COCCC1CCN(C(=O)c2ccc(C(F)(F)F)cc2)CC1,3,-3
CCn1c(=O)c2c(ncn2Cc2ccccc2)n(-c2cccc(F)c2)c1=O,2,7
Cn1cc2c3c(cccc31)CN(C(=O)Cc1ccccc1Cl)CC2,50*,-3
O=C1CSC(c2ccc([N+](=O)[O-])cc2)N1c1ccc(Oc2ccccc2)cc1 (centres undefined),75*,-2
CCCCC[C@H](C)N1C[C@H](COCc2ccccc2)Oc2cc(N3CC[C@@H](O)C3)ccc2S1(=O)=O,92*,-19
CCc1[nH]nc2c1C1(C(C#N)=C(N)O2)c2ccccc2-c2ccccc21,22,-4
CCn1cc(CN2CCC(C(=O)NCc3ccco3)CC2)c2cc(Cl)ccc21,4,-2
NCCCCNc1ccc2c(=O)[nH][nH]c(=O)c2c1,-6,-5
Cn1c2ccccc2c2nnc(SCC(=O)Nc3ccc(Cl)cc3[N+](=O)[O-])nc21,-1,-1
CC(C)c1nn(-c2ccccc2Cl)c(C(C)C)c1C(=O)NC1CC1,0,3
Cc1ccc(-c2ccc([C@H]3[C@@H]4C=CCC[C@@]4(C)C(=O)N3Cc3ccccc3)c(F)c2)cc1,13,0
Cc1ccc(NC(=O)c2csc(-c3ccc(C)n3C)n2)c(C)c1,-5,1
SMILES,mHTT CaM bind,Pf apPOL block
CC(C)(C)OC(=O)Cn1c2ccccc2c2cc(N)ccc21,73*,-4
O=C(COc1ccccc1)NC(c1ccc([N+](=O)[O-])cc1)c1cc(Cl)c2cccnc2c1O (centres undefined),32,-8
O=[N+]([O-])c1cc(C=Nc2cc(-c3ccccc3)ccc2O)c(O)c([N+](=O)[O-])c1,51*,-1
O=C(CSc1ccc(F)cc1)Nc1cc(-c2ccco2)nn1CCO,69*,-3
Cc1ccc(C2=NC(C)(C)NC(c3ccccc3O)C2)cc1 (centres undefined),100*,-3
CC(NS(=O)(=O)c1cccc([N+](=O)[O-])c1)c1ccccc1 (centres undefined),2,-2
CC(Oc1ccccc1)C(=O)Nc1c2c(nn1-c1ccc(F)cc1)CS(=O)(=O)C2 (centres undefined),7,16
Cc1ccccc1N=C1Nc2cc(Cl)c(Cl)cc2N[C@]12C[C@H]1CCCC(=O)N3CC[C@@H](C2)[C@@H]13,86*,-8
O=C1Nc2ccc(Br)cc2/C1=C/C1CC=CCC1 (centres undefined),51*,4
N#Cc1c([N+](=O)[O-])cc([N+](=O)[O-])cc1S(=O)(=O)Cc1ccccc1,79*,-3
Cc1nn(C)cc1CN1CCC(c2nc(-c3ccc(F)cc3)n[nH]2)CC1,-10,-3
Cc1ccc(-n2nc(C)c3c2OC(N)=C(C#N)C3c2ccco2)cc1 (centres undefined),60*,-3
C#CCN1CC(OCC)=CC1=O,.,15
O=C(Nc1ccc(Cl)c(Cl)c1)N1CCCN(Cc2ccccc2)C1,95*,16
CC(=O)Oc1ccc(NNc2ccccc2)cc1,.,4
NC(=O)c1ccc(NC(=O)c2ccc(Br)cc2)cc1,2,-8
O=C1OC2CC3CC(C2)CC1C3,.,-9
O=C(CCc1ccccc1)N1CCC(Nc2cccnc2)C1 (centres undefined),-4,-5
N#CC1=C(N)Oc2n[nH]c(C34CC5CC(CC(C5)C3)C4)c2C1c1cccs1 (centres undefined),55*,-3
Cc1cc(=O)n(CC(=O)Nc2ccc(F)cc2Cl)c(N2CCOCC2)n1,-8,-2
COc1ccccc1-n1nc(C(=O)N2CCC(C)CC2)c2ccccc2c1=O,-5,0
Cc1ccc(C2=NN(C(=O)CN(C)C(=O)NC(C)C)C(c3ccccc3)C2)cc1C (centres undefined),52*,0
CC(=O)Nc1ccc(OCc2cn(CC(=O)c3ccc(O)cc3)nn2)cc1,52*,34
